# Assay results as given in ChEMBL document CHEMBL1961873, “Compounds: GSK PKIS; Assays: Nanosyn kinase panel” (2012).
# Columns and labels:
# [1] = target: Sphingosine kinase 1 (Homo sapiens) (UniProt Q9NYA1); settings: at 1 µM;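 further: mean SPHK1 inhibition value reported from the GSK PKIS kinase panel screen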
# [2] = target: T1, Sphingosine kinase 2 (Homo sapiens) (UniProt Q9NRA0); settings: at 0.1 µM
# T1 sequence (whole entry): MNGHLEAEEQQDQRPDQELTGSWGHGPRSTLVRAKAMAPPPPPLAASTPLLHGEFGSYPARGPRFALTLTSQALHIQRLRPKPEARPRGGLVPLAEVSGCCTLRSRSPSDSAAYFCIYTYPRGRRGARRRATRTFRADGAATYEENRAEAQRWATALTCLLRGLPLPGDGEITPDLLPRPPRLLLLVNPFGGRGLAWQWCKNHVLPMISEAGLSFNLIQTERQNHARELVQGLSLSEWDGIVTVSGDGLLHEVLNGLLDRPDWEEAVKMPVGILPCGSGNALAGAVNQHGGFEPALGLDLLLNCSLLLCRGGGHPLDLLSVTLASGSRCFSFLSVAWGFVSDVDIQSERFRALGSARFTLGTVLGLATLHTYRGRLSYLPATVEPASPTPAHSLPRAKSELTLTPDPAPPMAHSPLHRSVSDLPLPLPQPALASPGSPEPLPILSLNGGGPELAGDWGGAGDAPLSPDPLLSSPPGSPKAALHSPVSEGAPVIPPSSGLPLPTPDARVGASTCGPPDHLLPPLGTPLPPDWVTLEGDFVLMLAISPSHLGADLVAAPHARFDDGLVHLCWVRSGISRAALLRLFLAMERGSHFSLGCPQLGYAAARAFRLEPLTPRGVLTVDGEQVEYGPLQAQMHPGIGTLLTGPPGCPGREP
# [3] = target: T1, Sphingosine kinase 2 (Homo sapiens); settings: at 1 µM
# [4] = target: Casein kinase II subunit alpha (Homo sapiens) (UniProt P68400); settings: at 0.1 µM
# Sequence of Casein kinase II subunit alpha (Homo sapiens) (P68400 whole entry, looked up): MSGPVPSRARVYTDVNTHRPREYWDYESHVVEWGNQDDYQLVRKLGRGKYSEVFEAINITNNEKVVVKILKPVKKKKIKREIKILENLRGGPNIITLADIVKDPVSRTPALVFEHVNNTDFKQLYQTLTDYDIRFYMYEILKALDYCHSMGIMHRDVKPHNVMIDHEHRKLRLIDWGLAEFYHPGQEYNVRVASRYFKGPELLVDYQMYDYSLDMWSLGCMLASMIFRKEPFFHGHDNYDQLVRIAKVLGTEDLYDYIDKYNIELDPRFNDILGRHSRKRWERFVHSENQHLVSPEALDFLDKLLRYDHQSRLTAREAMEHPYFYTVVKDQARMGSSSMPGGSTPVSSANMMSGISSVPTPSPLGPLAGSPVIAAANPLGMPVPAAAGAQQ
# [5] = target: Casein kinase II subunit alpha (Homo sapiens) (UniProt P68400); settings: at 1 µM
# [6] = target: T2, Inhibitor of nuclear factor kappa-B kinase subunit alpha (Homo sapiens) (UniProt O15111); settings: at 0.1 µM
# T2 sequence (whole entry): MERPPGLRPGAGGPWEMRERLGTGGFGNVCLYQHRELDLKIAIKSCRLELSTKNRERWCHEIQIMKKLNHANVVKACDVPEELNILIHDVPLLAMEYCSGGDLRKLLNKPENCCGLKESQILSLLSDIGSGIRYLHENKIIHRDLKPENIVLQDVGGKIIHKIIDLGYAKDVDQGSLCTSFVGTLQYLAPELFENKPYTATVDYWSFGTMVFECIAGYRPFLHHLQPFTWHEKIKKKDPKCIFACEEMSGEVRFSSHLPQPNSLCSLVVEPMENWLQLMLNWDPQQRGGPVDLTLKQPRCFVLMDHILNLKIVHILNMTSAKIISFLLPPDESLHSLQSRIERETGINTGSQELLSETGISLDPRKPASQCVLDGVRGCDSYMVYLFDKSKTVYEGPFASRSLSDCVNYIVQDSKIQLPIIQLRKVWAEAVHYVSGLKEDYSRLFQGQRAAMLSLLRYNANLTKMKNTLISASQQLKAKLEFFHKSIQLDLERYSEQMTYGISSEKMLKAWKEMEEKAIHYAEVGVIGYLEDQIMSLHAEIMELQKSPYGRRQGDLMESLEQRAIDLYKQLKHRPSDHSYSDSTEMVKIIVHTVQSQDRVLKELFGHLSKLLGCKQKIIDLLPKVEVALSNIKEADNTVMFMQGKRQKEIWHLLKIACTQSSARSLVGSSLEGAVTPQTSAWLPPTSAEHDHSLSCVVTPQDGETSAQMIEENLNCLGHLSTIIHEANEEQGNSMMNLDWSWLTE
# [7] = target: T2, Inhibitor of nuclear factor kappa-B kinase subunit alpha (Homo sapiens); settings: at 1 µM
# [8] = target: T3, Inhibitor of nuclear factor kappa-B kinase subunit beta (Homo sapiens) (UniProt O14920); settings: at 0.1 µM
# T3 sequence (whole entry): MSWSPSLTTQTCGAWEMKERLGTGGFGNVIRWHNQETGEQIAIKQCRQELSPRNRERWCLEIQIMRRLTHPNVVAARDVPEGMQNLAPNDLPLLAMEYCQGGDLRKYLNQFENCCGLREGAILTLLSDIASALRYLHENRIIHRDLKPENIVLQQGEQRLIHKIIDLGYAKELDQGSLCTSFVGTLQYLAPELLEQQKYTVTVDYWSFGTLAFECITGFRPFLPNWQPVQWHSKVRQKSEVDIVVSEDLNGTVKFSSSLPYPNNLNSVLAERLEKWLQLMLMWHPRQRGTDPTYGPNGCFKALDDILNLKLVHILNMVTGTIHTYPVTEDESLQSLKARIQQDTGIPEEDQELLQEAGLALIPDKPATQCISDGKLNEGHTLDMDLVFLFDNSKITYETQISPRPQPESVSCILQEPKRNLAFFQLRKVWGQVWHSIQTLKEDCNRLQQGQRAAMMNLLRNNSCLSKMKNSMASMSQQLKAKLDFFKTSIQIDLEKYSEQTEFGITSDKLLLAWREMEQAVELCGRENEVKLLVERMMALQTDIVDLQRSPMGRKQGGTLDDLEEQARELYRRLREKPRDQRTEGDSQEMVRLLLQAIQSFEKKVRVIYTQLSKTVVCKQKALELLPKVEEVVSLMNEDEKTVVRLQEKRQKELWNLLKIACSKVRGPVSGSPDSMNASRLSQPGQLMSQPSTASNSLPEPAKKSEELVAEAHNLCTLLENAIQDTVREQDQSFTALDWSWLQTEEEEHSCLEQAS
# [9] = target: T3, Inhibitor of nuclear factor kappa-B kinase subunit beta (Homo sapiens); settings: at 1 µM
# [10] = target: T4, Inhibitor of nuclear factor kappa-B kinase subunit epsilon (Homo sapiens) (UniProt Q14164); settings: at 0.1 µM
# T4 sequence (whole entry): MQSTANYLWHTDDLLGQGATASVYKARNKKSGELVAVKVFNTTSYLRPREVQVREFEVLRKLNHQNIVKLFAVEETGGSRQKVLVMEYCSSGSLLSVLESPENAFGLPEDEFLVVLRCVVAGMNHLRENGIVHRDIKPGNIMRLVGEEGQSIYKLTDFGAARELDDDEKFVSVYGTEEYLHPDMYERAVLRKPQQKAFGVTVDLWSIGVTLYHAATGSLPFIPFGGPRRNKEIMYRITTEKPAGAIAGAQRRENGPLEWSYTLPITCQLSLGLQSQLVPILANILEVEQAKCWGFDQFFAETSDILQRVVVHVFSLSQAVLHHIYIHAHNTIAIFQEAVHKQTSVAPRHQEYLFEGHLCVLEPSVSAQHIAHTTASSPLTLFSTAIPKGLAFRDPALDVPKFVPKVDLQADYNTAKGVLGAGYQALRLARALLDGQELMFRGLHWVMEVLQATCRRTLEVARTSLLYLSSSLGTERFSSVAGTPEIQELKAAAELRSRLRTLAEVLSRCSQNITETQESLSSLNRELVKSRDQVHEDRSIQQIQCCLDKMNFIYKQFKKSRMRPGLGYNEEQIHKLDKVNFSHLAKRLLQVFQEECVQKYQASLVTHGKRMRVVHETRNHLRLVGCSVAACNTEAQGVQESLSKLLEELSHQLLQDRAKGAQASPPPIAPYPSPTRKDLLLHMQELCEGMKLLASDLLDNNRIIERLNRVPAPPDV
# [11] = target: T4, Inhibitor of nuclear factor kappa-B kinase subunit epsilon (Homo sapiens); settings: at 1 µM
# [12] = target: T5, Serine/threonine-protein kinase Nek1 (Homo sapiens) (UniProt Q96PY6); settings: at 0.1 µM
# T5 sequence (whole entry): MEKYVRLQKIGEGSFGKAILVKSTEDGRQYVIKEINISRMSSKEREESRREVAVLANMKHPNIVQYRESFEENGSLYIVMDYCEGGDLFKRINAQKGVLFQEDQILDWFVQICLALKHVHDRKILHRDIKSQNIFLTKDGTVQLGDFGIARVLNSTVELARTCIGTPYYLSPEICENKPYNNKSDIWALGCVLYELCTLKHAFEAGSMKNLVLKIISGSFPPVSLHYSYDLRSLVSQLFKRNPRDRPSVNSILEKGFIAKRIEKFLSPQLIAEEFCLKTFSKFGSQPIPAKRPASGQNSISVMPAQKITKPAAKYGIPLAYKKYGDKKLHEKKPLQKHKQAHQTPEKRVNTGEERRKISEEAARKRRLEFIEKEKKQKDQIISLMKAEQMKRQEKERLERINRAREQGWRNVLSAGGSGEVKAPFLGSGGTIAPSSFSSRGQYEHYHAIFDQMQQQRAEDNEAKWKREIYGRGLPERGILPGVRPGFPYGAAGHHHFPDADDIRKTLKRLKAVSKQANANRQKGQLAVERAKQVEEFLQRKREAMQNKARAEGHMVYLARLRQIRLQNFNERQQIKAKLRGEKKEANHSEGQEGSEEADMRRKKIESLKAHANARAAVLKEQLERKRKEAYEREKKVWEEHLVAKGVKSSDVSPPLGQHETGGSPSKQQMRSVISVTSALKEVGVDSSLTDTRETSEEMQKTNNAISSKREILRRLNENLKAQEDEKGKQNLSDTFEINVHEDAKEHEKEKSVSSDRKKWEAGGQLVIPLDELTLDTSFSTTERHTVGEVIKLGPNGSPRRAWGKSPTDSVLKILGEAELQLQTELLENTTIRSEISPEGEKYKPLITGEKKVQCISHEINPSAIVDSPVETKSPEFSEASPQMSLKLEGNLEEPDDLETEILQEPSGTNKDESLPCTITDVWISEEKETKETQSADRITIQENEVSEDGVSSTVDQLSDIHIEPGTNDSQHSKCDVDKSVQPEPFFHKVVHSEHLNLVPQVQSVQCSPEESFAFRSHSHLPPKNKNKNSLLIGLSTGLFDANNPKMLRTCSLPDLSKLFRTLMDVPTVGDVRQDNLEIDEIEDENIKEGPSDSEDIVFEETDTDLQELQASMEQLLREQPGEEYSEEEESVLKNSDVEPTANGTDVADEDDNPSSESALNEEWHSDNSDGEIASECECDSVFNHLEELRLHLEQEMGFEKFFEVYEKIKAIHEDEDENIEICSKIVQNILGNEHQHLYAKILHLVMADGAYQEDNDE
# [13] = target: T5, Serine/threonine-protein kinase Nek1 (Homo sapiens); settings: at 1 µM
# [14] = target: T6, Serine/threonine-protein kinase Nek2 (Homo sapiens) (UniProt P51955); settings: at 0.1 µM
# T6 sequence (whole entry): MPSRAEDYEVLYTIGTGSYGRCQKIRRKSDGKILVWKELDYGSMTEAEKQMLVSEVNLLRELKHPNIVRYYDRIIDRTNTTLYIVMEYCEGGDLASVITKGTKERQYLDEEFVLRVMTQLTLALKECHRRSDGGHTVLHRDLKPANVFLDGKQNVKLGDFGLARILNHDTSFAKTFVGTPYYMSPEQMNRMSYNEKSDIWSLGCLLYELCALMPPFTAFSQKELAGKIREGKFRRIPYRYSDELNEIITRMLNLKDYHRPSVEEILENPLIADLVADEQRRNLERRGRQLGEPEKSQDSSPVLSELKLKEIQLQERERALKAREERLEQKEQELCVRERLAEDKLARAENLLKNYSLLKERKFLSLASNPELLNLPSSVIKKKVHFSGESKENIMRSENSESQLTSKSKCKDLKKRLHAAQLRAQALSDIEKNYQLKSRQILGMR
# [15] = target: T6, Serine/threonine-protein kinase Nek2 (Homo sapiens); settings: at 1 µM
# [16] = target: Serine/threonine-protein kinase Nek6 (Homo sapiens) (UniProt Q9HC98); settings: at 0.1 µM
# Sequence of Serine/threonine-protein kinase Nek6 (Homo sapiens) (Q9HC98 whole entry): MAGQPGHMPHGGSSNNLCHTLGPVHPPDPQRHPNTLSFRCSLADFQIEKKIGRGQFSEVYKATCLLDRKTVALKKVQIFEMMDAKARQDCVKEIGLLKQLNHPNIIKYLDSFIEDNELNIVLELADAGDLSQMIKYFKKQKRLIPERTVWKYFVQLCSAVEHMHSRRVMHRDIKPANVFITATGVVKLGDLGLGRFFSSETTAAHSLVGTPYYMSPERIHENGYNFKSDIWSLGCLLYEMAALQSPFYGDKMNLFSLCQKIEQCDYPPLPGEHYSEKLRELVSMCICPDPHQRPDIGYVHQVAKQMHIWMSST
# [17] = target: Serine/threonine-protein kinase Nek6 (Homo sapiens) (UniProt Q9HC98); settings: at 1 µM
# [18] = target: Serine/threonine-protein kinase Nek7 (Homo sapiens) (UniProt Q8TDX7); settings: at 0.1 µM
# Sequence of Serine/threonine-protein kinase Nek7 (Homo sapiens) (Q8TDX7 whole entry, looked up): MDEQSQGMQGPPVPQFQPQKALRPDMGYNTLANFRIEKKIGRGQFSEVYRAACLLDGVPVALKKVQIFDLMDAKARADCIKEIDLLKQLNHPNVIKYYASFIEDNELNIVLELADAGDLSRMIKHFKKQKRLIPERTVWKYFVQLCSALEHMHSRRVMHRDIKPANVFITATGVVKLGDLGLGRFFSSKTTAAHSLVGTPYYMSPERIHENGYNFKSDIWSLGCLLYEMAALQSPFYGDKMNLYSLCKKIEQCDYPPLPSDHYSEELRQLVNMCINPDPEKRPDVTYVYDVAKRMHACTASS
# [19] = target: Serine/threonine-protein kinase Nek7 (Homo sapiens) (UniProt Q8TDX7); settings: at 1 µM
# [20] = target: T7, Serine/threonine-protein kinase Nek9 (Homo sapiens) (UniProt Q8TD19); settings: at 0.1 µM;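 further: reported value is the mean percent inhibition of NEK9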
# T7 sequence (whole entry): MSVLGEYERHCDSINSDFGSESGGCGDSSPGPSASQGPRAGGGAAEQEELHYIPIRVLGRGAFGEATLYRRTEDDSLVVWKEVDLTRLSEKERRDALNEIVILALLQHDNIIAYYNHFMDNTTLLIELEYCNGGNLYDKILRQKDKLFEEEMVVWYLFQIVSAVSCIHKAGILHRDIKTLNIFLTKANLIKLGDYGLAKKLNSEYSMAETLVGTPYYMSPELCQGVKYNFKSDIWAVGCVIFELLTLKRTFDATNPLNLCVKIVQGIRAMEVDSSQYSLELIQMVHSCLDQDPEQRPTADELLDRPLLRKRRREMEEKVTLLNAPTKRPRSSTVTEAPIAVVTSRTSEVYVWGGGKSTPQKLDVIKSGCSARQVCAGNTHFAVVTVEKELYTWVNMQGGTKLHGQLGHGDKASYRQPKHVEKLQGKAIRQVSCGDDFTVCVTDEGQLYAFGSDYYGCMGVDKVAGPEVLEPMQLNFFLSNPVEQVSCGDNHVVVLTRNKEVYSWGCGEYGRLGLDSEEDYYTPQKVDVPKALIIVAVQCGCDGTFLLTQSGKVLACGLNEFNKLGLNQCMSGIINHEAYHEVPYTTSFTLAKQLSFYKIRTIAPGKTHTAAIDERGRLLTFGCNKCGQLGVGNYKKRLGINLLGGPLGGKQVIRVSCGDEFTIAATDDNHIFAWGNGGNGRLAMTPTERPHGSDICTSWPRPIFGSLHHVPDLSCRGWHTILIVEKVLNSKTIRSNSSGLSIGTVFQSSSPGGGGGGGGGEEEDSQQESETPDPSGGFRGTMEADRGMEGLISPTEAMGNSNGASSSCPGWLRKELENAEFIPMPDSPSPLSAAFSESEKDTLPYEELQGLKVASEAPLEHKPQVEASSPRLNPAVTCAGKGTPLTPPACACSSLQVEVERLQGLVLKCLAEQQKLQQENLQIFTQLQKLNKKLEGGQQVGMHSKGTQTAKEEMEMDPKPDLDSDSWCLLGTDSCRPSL
# Sequence of Sphingosine kinase 1 (Homo sapiens) (Q9NYA1 whole entry): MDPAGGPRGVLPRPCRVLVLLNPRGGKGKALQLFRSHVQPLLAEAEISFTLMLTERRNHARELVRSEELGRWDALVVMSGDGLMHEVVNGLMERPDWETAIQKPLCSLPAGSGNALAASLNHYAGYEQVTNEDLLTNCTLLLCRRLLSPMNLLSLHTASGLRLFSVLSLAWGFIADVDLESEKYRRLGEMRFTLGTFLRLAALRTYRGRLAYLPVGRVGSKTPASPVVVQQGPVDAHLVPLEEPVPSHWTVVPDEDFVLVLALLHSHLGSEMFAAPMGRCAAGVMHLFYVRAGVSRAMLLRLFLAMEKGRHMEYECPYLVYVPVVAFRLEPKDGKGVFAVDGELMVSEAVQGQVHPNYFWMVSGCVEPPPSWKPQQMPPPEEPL
smiles,measurement,setting,value
COc1ccc(-c2nn3ncccc3c2-c2ccnc(Nc3cccc(C(F)(F)F)c3)n2)cc1,inhibition,[1],1.42%
same,inhibition,[2],-1.04%
same,inhibition,[3],-0.08%
same,inhibition,[4],6.68%
same,inhibition,[5],1.12%
same,inhibition,[6],3.17%
same,inhibition,[7],8.21%
same,inhibition,[8],3.3%
same,inhibition,[9],4.64%
same,inhibition,[10],4.96%
same,inhibition,[11],4.37%
same,inhibition,[12],1.37%
same,inhibition,[13],0.9%
same,inhibition,[14],4.06%
same,inhibition,[15],1.46%
same,inhibition,[16],-1.61%
same,inhibition,[17],1.08%
same,inhibition,[18],1.12%
same,inhibition,[19],2.05%
same,inhibition,[20],6.48%
